This passage reports outcome and Potency results from PubChem BioAssay (Tox21).

Test [1] is described as follows: qHTS assay to test for compound auto fluorescence at 535 nm (green) in HEK293 cells (AID 720680). (In qHTS, concentration-response curves come from the screen itself.)
Test [2] in a line: qHTS assay to test for compound auto fluorescence at 535 nm (green) in HEK293 cell free culture (AID 720682). In outline: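 Intrinsic compound fluorescence is measured in culture medium containing 10% FBS, with excitation at 485 nm and detection at 535 nm, referenced to fluorescein.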
Test [3] in a line: qHTS assay to test for compound auto fluorescence at 590 nm (red) in HEK293 cell free culture (AID 720683). The procedure, abridged:
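Tox21 10K library compounds were pinned into cell-free DMEM with 10% FBS and fluorescence was read at excitation 540 nm. Activity is expressed as Rose Bengal sodium equivalency.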

A short description of test [4]: qHTS assay to test for compound auto fluorescence at 590 nm (red) in HepG2 cell free culture (AID 720684). In outline:
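Readout: intrinsic compound fluorescence at 590 nm emission after 540 nm excitation, scaled to Rose Bengal sodium. Matrix was cell-free MEM with 10% FBS; DMSO vehicle wells served as control.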

Test [5] is described as follows: qHTS assay to test for compound auto fluorescence at 460 nm (blue) in HepG2 cell free culture (AID 720685). In outline: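 Cell-free plates of MEM plus 10% FBS received 23 nL compound or DMSO vehicle; blue-channel (405/460 nm) intensity scored against triamterene as reference fluorophore.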
Test [6] is described as follows: qHTS assay to test for compound auto fluorescence at 535 nm (green) in HepG2 cell free culture (AID 720686). Also: potency is read from the fitted curve at half-maximal effect.
Test [7] is described as follows: qHTS assay to test for compound auto fluorescence at 460 nm (blue) in HepG2 cells (AID 720687). The procedure, abridged:
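Cells (2,000/well in MEM with 10% FBS) attached overnight at 37 C, then were exposed to compound or DMSO for 1 hr at 37 C, 5% CO2. Fluorescence read at Ex/Em 405/460 nm, expressed as triamterene-equivalent signal.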

Test [8] can be described thus: qHTS assay to identify small molecule antagonists of the glucocorticoid receptor (GR) signaling pathway - cell viability counter screen (AID 720693). Also: nearly all actives have a fitted effect of over 55% in size.
Test [9] can be described thus: qHTS assay for identifying genotoxic compounds that show differential cytotoxicity against isogenic chicken DT40 cell lines with known DNA damage response pathways - wild type cell line (AID 743012). Also: nearly all actives have a fitted effect of over 60% in size. Also: potency is read from the fitted curve at half-maximal effect. The procedure, abridged: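 Viability by ATP luminescence (CellTiter-Glo, 30 min RT) after 40 h compound treatment at 37 C/5% CO2, using 300 parental DNA repair-proficient DT40 cells per well.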

Test [10] is described as follows: qHTS assay for identifying genotoxic compounds that show differential cytotoxicity against isogenic chicken DT40 cell lines with known DNA damage response pathways - Rev3 mutant cell line (AID 743014). Also: nearly all actives have a fitted effect of over 55% in size. Also: potency is read from the fitted curve at half-maximal effect.
A short description of test [11]: qHTS assay for identifying genotoxic compounds that show differential cytotoxicity against isogenic chicken DT40 cell lines with known DNA damage response pathways - Rad54/Ku70 mutant cell line (AID 743015). Also: nearly all actives have a fitted effect of over 60% in size. Also: potency is read from the fitted curve at half-maximal effect.
Test [12] is described as follows: qHTS assay to identify small molecule antagonists of the androgen receptor (AR) signaling pathway - cell viability counter screen (AID 743033; also: nearly all actives have a fitted effect of over 45% in size; also: potency is read from the fitted curve at half-maximal effect).
The nature of test [13]: qHTS assay to identify small molecule antagonists of the androgen receptor (AR) signaling pathway using the MDA cell line - cell viability counter screen (AID 743041; also: nearly all actives have a fitted effect of over 45% in size; also: potency is read from the fitted curve at half-maximal effect). In outline: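 qHTS viability read-out; MDA-kb2 AR-luc; R1881-stimulated; 16 h exposure at 37C, 0% CO2; CellTiter-Fluor, 30 min; fluorescence intensity.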
Test [14] has as its target Glucocorticoid receptor (Homo sapiens) (UniProt P04150). The experiment in a line: qHTS assay to identify small molecule agonists of the glucocorticoid receptor (GR) signaling pathway (AID 720691; active = well fitted activation curve with a large enough effect in the signal ratio in the repeat runs, not every such curve was filed as active; the % refers to the signal ratio). The conditions noted are these: GR-bla HeLa, beta-lactamase reporter ratio, 18 h; activation: at 62.4 µM (top of the series). The procedure, abridged: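 Agonist-mode qHTS in HeLa cells stably expressing a glucocorticoid-response-element beta-lactamase reporter. Fluorescence intensity read with FRET substrate (2 h, room temperature) after 18 h compound treatment at 37 C.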

Test [15] deals with Androgen receptor (Homo sapiens) (UniProt P10275). The experiment in a line: qHTS assay to identify small molecule agonists of the androgen receptor (AR) signaling pathway (AID 743036; active = well fitted activation curve with a large enough effect in the signal ratio in the repeat runs, with a control signal flat, not every such curve was filed as active; the % refers to the signal ratio). In outline: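 Agonist activity was scored by beta-lactamase reporter fluorescence in stably transfected HEK293 cells exposed to compounds for 16 h at 37C and 5% CO2. Substrate loading took 2 h at room temperature.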

For test [16] the target is unchanged. Kind of test: qHTS assay to identify small molecule agonists of the androgen receptor (AR) signaling pathway using the MDA cell line (AID 743040; also: nearly all actives have a fitted effect of over 20% in size). The procedure, abridged:
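Agonist activity is measured as luciferase luminescence in human MDA-kb2 cells whose MMTV reporter responds to both AR and GR. Compounds in DMSO incubate 16 h at 37C, 0% CO2, and ONE-Glo is read after 30 min.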

The target is the same in test [17]. Kind of test: qHTS assay to identify small molecule antagonists of the androgen receptor (AR) signaling pathway using the MDA cell line (AID 743042; also: nearly all actives have a fitted effect of over 55% in size). In outline:
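MDA-kb2 cells (human breast carcinoma, stably carrying an MMTV-luciferase reporter responsive to AR and GR) were plated at 3,000 cells/well and preincubated 5 hr at 37C, then given compound plus R1881 agonist for 16 h. ONE-Glo luminescence was read.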

Test [18] addresses Glucocorticoid receptor (Homo sapiens) (UniProt P04150). The experiment in a line: qHTS assay to identify small molecule antagonists of the glucocorticoid receptor (GR) signaling pathway (AID 720692; active = well fitted inhibition curve with a large enough effect in the signal ratio in the repeat runs, not every such curve was filed as active; the % refers to the signal ratio; also: potency is read from the fitted curve at half-maximal effect). The procedure, abridged:
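Inhibition of dexamethasone-driven (5 nM final) beta-lactamase expression was measured in GRE-reporter HeLa cells over 18 h at 37C. Fluorescence was read after 2 h with the B/G FRET substrate at room temperature.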

Test [19] has as its target Androgen receptor (Homo sapiens) (UniProt P10275). Kind of test: qHTS assay to identify small molecule antagonists of the androgen receptor (AR) signaling pathway (AID 743035; active = well fitted inhibition curve with a large enough effect in the signal ratio in the repeat runs, not every such curve was filed as active; the % refers to the signal ratio; also: potency is read from the fitted curve at half-maximal effect). In outline: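 Antagonist mode: AR-bla HEK293 cells co-treated with test compounds and agonist R1881 for 16 h at 37C, 5% CO2. Beta-lactamase activity read as FRET fluorescence after 2 h room-temperature substrate loading.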

SMILES strings stand for the structures. Values joined by “and” are separate entries in the source; they are usually repeats but may differ in a detail not shown here. Equal entries are not always repeated. Records with an inconclusive call do not appear. A structure can be active in one record and inactive in another. Active and inactive are the calls of the source. Unless noted, calls follow the shape of the dose curve; as a rule, active = well fitted curve in the direction sought with a large enough effect in the repeat runs; inconclusive = weak or mixed curves; inactive = no such curve, though single readings can be large; an effect the other way counts as inactive or inconclusive.
Tags tell the direction and shape of the fitted curve or compound fluorescence and quenching.

Chain of Androgen receptor (Homo sapiens) (P10275 whole entry, looked up): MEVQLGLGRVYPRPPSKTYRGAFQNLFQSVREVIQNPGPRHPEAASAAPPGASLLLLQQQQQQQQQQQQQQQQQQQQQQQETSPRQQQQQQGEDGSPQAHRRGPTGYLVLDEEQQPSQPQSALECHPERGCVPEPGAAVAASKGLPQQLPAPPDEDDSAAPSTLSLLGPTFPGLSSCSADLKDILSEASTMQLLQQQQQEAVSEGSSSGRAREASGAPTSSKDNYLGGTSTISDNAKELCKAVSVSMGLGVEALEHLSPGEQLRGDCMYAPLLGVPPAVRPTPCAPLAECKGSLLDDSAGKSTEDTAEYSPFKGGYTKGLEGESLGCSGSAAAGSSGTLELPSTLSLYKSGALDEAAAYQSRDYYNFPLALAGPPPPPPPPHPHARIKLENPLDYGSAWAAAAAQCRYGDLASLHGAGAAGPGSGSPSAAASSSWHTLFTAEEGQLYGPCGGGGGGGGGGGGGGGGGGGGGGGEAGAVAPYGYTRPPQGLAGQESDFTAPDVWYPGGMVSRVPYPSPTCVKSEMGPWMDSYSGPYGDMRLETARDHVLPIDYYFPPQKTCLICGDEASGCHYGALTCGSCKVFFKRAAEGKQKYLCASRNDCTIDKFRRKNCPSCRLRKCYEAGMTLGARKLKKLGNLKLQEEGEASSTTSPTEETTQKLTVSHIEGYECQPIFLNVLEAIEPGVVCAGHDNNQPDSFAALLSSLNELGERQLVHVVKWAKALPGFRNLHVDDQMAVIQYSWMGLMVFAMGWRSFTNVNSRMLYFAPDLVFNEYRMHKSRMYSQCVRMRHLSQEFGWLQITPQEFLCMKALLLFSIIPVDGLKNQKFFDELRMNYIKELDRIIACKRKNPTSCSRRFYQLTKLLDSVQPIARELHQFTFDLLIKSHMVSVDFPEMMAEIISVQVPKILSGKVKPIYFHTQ
Chain of Glucocorticoid receptor (Homo sapiens) (P04150 whole entry, looked up): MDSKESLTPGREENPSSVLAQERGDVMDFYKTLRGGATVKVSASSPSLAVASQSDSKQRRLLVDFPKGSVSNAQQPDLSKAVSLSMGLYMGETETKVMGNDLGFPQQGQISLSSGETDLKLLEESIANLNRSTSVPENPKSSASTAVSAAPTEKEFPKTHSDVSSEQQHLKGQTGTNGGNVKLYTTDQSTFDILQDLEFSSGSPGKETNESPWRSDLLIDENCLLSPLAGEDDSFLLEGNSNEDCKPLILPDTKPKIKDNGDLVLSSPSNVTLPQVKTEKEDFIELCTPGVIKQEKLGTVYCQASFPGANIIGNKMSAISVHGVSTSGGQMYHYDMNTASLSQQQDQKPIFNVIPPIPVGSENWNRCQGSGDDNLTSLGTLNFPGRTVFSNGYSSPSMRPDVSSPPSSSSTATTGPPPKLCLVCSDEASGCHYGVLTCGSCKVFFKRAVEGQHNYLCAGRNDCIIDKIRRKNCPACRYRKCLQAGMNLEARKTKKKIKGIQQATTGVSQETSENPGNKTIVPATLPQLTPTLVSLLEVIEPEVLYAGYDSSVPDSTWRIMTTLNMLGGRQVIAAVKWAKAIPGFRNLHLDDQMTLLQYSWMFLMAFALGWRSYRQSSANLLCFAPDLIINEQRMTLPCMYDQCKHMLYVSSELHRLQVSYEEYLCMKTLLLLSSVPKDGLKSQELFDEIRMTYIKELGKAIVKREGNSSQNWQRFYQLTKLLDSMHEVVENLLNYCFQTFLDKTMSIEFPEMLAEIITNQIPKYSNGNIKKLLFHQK

Regarding `CC(=O)[O-].CC(=O)[O-].O.O.[Zn+2]`, the compound was called inactive in test [1], in test [2], in test [3] and in [4]. Moreover, the Potency result in test [5], in [6], in [7], in [8], in test [9] and in test [10] was “inactive” throughout. The Potency entry in test [11], in test [12] and in test [13] was “inactive” throughout.
On to `c1ccc(N=NNc2ccccc2)cc1`, for which the result in [1], in test [2] and in test [3] was inactive. Also, the Potency entry in test [5], in test [6], in test [7] and in test [12] was “inactive” throughout. The Potency in test [11] is 63.3 µM (active).
`CCC(C)Br` (stereo not drawn): the result in test [1], in test [2], in test [3] and in test [4] was inactive. The Potency result in test [5], in [6], in test [7], in test [8], in test [9] and in [10] was “inactive” throughout. Moreover, the Potency entry in test [11], in test [12] and in [13] was “inactive” in each case.
`CO/N=C(\C(=O)OC)c1ccccc1CO/N=C(\C)c1cccc(C(F)(F)F)c1`: the compound was classed as inactive in test [1], in test [2], in test [3] and in [4]. Besides, the Potency result in [5], in test [6] and in test [7] was “inactive” in each case. In addition, the Potency in test [9] is 0.344 µM (active); in test [10], 0.273 µM (active); in test [11], 0.273 µM (active); in test [13], 5.45 µM (active).
As to `CCCCCCCc1ccc(O)cc1`, the result in test [1], in test [2], in test [4], in [15] and in test [16] was inactive. For the same compound, the Potency entry in [5], in [6], in test [7], in test [14], in test [12] and in test [13] was “inactive” in each case. For the same compound, the Potency entry in test [17] is “inactive”. Moreover, the Potency was 21.7 µM (active) in test [9], 19.3 µM (active) in test [10] and 19.3 µM (active) in test [11].
As for `Nc1nc(N)c(N)c(N)n1`, the compound was classed as inactive in test [3]. Moreover, in test [6], the Potency was 28.2 µM [fluorescent] (active). Further, the Potency entry in test [8], in test [9], in [10], in [11], in [12] and in test [13] was “inactive” each time.
Regarding `C1=CCC=C1`, the call in test [1], in test [2] and in [3] was inactive. Moreover, the Potency entry in test [6], in [8], in test [9], in [10], in test [11] and in test [12] was “inactive” throughout. The Potency entry in [13] was “inactive”.
Turning to `CC(C)(C)c1ccc(OP(=O)(Oc2ccccc2)Oc2ccccc2)cc1`, the compound was classed as inactive in [1], in [2] and in test [4]. The Potency entry in [5], in [6], in test [7] and in [8] was “inactive” throughout. For the same compound, the Potency in [9] was 61.5 µM (active); in test [10] it was 27.5 µM (active); in test [11], 19.4 µM (active).
As to `O=c1[nH]c(Cl)c(Cl)cc1Cl`, the compound was classed as inactive in test [1], in test [2], in test [3], in test [4] and in test [16]. In addition, the Potency entry in test [5], in test [6], in test [7], in [8], in test [9] and in test [10] was “inactive” throughout. The Potency entry in test [11], in test [12], in [13] and in test [17] was “inactive” in each case.
Consider `Nc1c(Cl)c(Cl)c(Cl)c(Cl)c1Cl`, for which the compound was called inactive in [1], in test [2], in [3], in test [4] and in [16]. The Potency entry in [5], in [6], in [7], in test [8], in test [11] and in test [12] was “inactive” in each case. Besides, the Potency result in [17] is “inactive”.
For the compound `CCC(C)Nc1c([N+](=O)[O-])cc(C(C)(C)C)cc1[N+](=O)[O-]` (stereo not drawn), the compound was called inactive in test [1] and in test [2]. Moreover, the Potency result in test [5], in test [7], in test [14], in test [18], in test [8] and in test [9] was “inactive” throughout. In addition, the Potency entry in [10], in [11], in test [12] and in test [13] was “inactive” each time.
For the compound `CC(C)=CCN1CC[C@@]2(C)c3cc(O)ccc3C[C@@H]1[C@@H]2C`, the call in test [1], in test [2], in [3] and in [4] was inactive. Moreover, the Potency entry in [5], in [6], in test [7] and in [12] was “inactive” in each case. Further, the Potency in test [9] is 19 µM (active); in test [10], 26.9 µM (active); in test [11] it was 60.2 µM (active).
As to `Clc1ccc(C(c2ccc(Cl)cc2)C(Cl)Cl)cc1`, the outcome in test [1], in [2], in [3] and in test [4] was inactive. Further, the Potency result in test [5], in [6], in test [7], in test [14], in test [12] and in test [13] was “inactive” each time. Moreover, the Potency was 24.9 µM (active) in test [18]; 39.2 µM (active) and 19.3 µM (active) in test [9]; 17.5 µM (active) and 3.86 µM (active) in [10]; 27.8 µM (active) and 10.9 µM (active) in test [11].
Turning to `Oc1ccc([C@H]2CNCc3c2ccc(O)c3O)cc1O`, the call in test [1], in [2], in test [3] and in test [4] was inactive. The Potency result in [5], in [6], in [7], in test [8], in [12] and in test [13] was “inactive” in each case.
For the compound `O=S1OCC2C(CO1)C1(Cl)C(Cl)=C(Cl)C2(Cl)C1(Cl)Cl` (stereo not drawn), the result in test [1], in test [2] and in test [16] was inactive. The Potency result in test [5], in test [6], in test [7] and in test [13] was “inactive” in each case. Further, the Potency is 54.5 µM (active) and 24.3 µM (active) in [9]; 30.7 µM (active) and 34.3 µM (active) in [10]; 48.6 µM (active) and 48.5 µM (active) in test [11]; 49 µM (active) in test [12]; 38.9 µM (active) and 48.9 µM (active) in test [19].
`CC(=O)O.CC(=O)O.CC(=O)O.CC(=O)O.CC(=O)O.CC(=O)O.CC(=O)O.O.O.[Cr].[Cr].[Cr]`: the compound was called inactive in test [1], in test [2], in test [3] and in [4]. The Potency result in [5], in test [6], in test [7], in [8], in test [9] and in test [10] was “inactive” throughout. The Potency entry in [11], in test [12] and in test [13] was “inactive” throughout.
In the case of `CCCCCCCCCCCCCCn1cc[n+](C)c1`, the result in [1], in test [2], in test [3] and in test [4] was inactive. For the same compound, the Potency result in test [5], in test [6] and in [7] was “inactive” each time. For the same compound, the Potency in [9] was 217 nM (active) and 241 nM (active) and inactive; in test [10] it was 109 nM (active) and 152 nM (active) and inactive; in [11] it was 122 nM (active) and 135 nM (active) and inactive; in test [12], 6.93 µM (active) and 24.3 µM (active) and inactive.
